Reference: PubChem BioAssay
A number with no mark means an inactive call. The source made the active and inactive calls. Cut-off read from the data, not from the text of the source, unless noted: active = inhibition above about 25%; inactive = the rest.

Legend:
[1] = target: Nuclear receptor coactivator 3 (Homo sapiens) (UniProt Q9Y6Q9); assay: NCOA3 GAL4-fusion reporter inhibition – cell-based, luminescence, quadruplicate, confirmation (AID 588792;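 active = mean inhibition over 43.08%, the solvent-only control mean plus 3 SD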;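 note: 0% = DMSO treated cells and 100% = gossypol at 36 µM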); conditions: HEK293 GAL4-SRC3 luciferase reporter, at 3.6 µM, hits give high values
Sequence of Nuclear receptor coactivator 3 (Homo sapiens) (Q9Y6Q9 whole entry, looked up, the tested form may be a part): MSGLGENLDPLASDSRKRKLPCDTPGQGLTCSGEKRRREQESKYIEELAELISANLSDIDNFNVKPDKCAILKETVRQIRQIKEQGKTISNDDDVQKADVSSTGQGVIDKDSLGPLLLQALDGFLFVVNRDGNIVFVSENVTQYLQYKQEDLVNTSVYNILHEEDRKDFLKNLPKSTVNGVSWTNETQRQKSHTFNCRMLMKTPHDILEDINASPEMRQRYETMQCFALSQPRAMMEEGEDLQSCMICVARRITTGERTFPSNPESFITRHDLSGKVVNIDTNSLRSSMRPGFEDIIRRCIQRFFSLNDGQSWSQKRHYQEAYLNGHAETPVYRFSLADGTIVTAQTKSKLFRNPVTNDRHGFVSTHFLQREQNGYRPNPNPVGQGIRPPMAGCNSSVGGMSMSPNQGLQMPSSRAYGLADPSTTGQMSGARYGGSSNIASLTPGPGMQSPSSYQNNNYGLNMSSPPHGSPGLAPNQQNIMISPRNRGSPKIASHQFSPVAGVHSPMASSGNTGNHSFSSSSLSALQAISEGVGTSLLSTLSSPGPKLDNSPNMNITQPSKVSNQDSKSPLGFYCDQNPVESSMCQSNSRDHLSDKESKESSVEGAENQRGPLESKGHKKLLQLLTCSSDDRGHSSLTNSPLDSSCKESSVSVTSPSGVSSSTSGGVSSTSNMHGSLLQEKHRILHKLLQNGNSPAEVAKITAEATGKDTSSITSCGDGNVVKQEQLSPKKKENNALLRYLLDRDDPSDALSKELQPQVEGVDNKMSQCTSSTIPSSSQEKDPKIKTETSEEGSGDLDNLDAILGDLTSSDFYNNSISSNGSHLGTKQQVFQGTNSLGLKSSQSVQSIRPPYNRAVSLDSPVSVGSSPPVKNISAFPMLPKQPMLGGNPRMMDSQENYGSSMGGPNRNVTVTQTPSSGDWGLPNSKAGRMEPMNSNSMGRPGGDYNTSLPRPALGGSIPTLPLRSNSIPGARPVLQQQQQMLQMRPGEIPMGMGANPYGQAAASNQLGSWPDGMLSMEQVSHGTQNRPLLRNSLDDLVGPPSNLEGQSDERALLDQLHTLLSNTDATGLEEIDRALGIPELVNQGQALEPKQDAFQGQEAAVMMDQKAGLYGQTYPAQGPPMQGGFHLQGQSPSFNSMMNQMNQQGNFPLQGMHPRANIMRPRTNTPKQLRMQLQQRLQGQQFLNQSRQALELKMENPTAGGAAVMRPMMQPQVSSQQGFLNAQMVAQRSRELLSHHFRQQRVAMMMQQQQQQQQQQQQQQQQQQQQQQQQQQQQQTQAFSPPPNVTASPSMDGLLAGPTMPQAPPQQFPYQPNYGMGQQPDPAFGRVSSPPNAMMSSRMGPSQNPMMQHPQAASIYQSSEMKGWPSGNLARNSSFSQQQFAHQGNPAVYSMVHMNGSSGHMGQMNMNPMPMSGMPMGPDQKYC

[2] = test system: transactivating tegument protein VP16 (Human herpesvirus 1), Gal4-VP16 luciferase reporter; assay: repression of VP16-driven luciferase reporter – cell-based, luminescence, high throughput, counter-screen for SRC3 inhibitor project (AID 588794; in the data active = inhibition above about 30%); conditions: mammalian cells, at 3.6 µM, hits give high values
[3] = target: Nuclear receptor coactivator 1 (Homo sapiens) (UniProt Q15788); assay: NCOA1 GAL4-fusion reporter inhibition – cell-based, luminescence, quadruplicate, confirmation (AID 588820;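 active = mean inhibition above 46.68%, the untreated control wells mean plus 3 SD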;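 note: 0% = DMSO wells and 100% = gossypol 36 µM treated wells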); conditions: HEK293 GAL4-SRC1 luciferase reporter, at 3.6 µM, hits give high values
Sequence of Nuclear receptor coactivator 1 (Homo sapiens) (Q15788 whole entry, looked up, the tested form may be a part): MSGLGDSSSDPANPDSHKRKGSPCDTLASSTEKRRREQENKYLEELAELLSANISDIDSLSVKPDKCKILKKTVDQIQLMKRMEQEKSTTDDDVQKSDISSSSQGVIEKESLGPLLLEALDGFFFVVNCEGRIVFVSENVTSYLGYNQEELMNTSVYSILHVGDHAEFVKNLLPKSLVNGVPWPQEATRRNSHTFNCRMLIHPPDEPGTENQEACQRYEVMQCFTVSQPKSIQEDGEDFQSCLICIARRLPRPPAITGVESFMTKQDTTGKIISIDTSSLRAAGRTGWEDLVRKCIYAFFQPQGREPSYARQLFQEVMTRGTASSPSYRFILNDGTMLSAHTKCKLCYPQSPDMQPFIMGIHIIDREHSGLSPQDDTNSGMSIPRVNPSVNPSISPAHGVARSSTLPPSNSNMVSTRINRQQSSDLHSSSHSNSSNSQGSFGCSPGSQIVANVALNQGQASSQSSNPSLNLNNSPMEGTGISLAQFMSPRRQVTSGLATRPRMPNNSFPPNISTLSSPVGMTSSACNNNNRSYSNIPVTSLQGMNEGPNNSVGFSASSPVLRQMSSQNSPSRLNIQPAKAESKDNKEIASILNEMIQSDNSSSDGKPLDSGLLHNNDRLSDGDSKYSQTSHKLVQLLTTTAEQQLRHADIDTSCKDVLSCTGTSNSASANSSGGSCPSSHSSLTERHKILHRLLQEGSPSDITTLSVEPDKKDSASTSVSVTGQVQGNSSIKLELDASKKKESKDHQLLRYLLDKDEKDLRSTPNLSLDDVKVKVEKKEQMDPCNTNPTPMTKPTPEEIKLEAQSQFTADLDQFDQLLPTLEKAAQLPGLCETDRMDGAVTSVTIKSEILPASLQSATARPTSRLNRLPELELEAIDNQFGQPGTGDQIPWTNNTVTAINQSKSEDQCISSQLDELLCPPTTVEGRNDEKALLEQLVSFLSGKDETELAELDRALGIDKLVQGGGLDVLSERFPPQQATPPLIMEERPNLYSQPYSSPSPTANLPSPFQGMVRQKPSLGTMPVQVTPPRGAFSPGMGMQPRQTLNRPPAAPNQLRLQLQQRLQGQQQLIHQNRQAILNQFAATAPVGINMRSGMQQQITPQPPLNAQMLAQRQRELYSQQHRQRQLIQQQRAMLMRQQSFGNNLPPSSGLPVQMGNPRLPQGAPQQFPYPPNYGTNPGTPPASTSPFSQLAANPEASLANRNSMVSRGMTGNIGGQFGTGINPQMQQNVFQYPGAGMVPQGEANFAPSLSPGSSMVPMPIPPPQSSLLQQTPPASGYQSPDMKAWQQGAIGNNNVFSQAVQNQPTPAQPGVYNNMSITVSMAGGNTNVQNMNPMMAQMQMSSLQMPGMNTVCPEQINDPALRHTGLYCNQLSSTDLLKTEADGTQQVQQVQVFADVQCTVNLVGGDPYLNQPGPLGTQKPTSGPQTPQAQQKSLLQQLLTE

[4] = repression of VP16-driven luciferase reporter – cell-based, luminescence, high throughput, counter-screen for SRC1 inhibitor project (AID 588824); conditions: cell-based VP16 transactivation luciferase luminescence; at 3.6 µM; hits give high values

Row | SMILES | inhibition [1] | inhibition [2] | inhibition [3] | inhibition [4]
1 | COc1ccc(Cl)cc1Nc1nc(-c2sc(NC(=O)C(C)(C)C)nc2C)cs1 | 15.2% | 35.9% (active) | 14.5% | 39.8% (active)
2 | Cc1ccc(C(=O)NCCn2cc(SCC(=O)Nc3nnc(C)s3)c3ccccc32)cc1 | 18.6% | 4.22% | -32.5% | -0.04%
3 | N=c1c2c(-c3ccccc3)c(-c3ccccc3)n(Cc3ccccc3)c2ncn1CCCO | 12% | 53.2% (active) | 42.6% | 51% (active)
4 | O=C(CCl)N1N=C(c2cccs2)CC1c1ccco1 (configuration not stated) | 27.7% | 6.29% | 18.4% | 17.4%
5 | COCC(C)n1c(C)cc(C(=O)COC(=O)c2cc(=O)[nH]c3ccccc23)c1C (configuration not stated) | 1.93% | -15.5% | -34.1% | -32.1%
6 | CC(=O)c1c(C)oc2ccc(N(C(C)=O)S(=O)(=O)c3cccc4cccnc34)cc12 | 15.2% | 21.9% | 6.31% | 18.4%
7 | O=C(N/N=C\c1c(O)ccc2ccccc12)c1cncc(Br)c1 | 83% (active) | 84% (active) | 77.7% (active) | 80.5% (active)
8 | O=C(Nc1cccc(S(=O)(=O)Nc2ccccc2Cl)c1)c1ccc(Cl)nc1 | -1.42% | 27.7% | 5.83% | 32.2% (active)
9 | CCN1CCN(c2ccc(Nc3ccnc4ccccc34)cc2)CC1 | 43.5% (active) | 32.1% (active) | 40.1% | 42.5% (active)
10 | COC(=O)c1cc(Cl)cc(Cl)c1OS(=O)(=O)N(C)C | -11.6% | -46.8% | -212% | -59.6%
11 | COc1ccc(-n2c(=S)[nH]c3cc(C(=O)Nc4ccc(F)cc4)ccc3c2=O)c(OC)c1 | 19.7% | 40.8% (active) | 26.5% | 44.6% (active)
12 | CN(C)/C=C/C(=O)c1ccc2noc(-c3ccccc3)c2c1 | 55.5% (active) | 28.1% | 41.3% | 33.7% (active)
13 | CCN(CC)c1ccc(/C=N/NC(=O)CCC(=O)NCc2ccccc2)c(O)c1 | 22.7% | 21.6% | 12.5% | 28.9% (active)
14 | CC(C)(C)S(=O)N1Cc2cc(C(=O)NCC(F)(F)F)nc(-c3cccc(-c4cccc(F)c4)c3)c2[C@@H]1CCO (some centres not stated) | 10.3% | 2.05% | -14.2% | -2.6%
15 | CC(C)n1cnc2c(NCc3ccccc3)cc(N[C@H](C)CO)cc21 | 16.4% | 87.3% (active) | 35.6% | 8.74%
16 | CC(=O)c1c(C)n(-c2ccccc2)c2ccc(O)cc12 | 50.6% (active) | 41.6% (active) | 44.7% | 37.9% (active)
17 | CCCCCCCCCn1c2c(c(=N)c3c1CCC3)CCC2 | 89.7% (active) | 85.2% (active) | 71.4% (active) | 84.8% (active)
18 | CCN(CC)CCCNc1ccc2ncn3c4ccc(O)cc4c(=O)c1c23 | 16.5% | 51.3% (active) | 47.9% (active) | 49.9% (active)
19 | CCOC(=O)c1cc2sccc2n1CC(=O)N1CCc2ccccc21 | 43.4% (active) | 29.2% | 31.8% | 31.3% (active)
20 | COc1ccc2cc3c(N)nn(C(=O)c4ccc(F)cc4)c3nc2c1 | 69.8% (active) | 36.1% (active) | 56.7% (active) | 36.3% (active)
21 | Cc1cc(=O)[nH]c(Nc2cccc(Br)c2)n1 | 22.7% | 23.7% | 34.2% | 24.4%
22 | Cc1cc(=O)[nH]c(NN=Cc2cc(Br)ccc2O)n1 | 76.2% (active) | 64% (active) | 51.2% (active) | 64.8% (active)
23 | O=C(N/N=C/c1ccccc1O)c1cccc(C(F)(F)F)c1 | 57.9% (active) | 43.2% (active) | 65.9% (active) | 48.8% (active)
24 | Cn1c(Sc2ccc(Cl)cc2)c(C=O)c2ccccc21 | 52.3% (active) | 43.6% (active) | 60% (active) | 37% (active)
25 | CCOC(=O)CC(=O)CSc1nccc(-c2cccnc2)n1 | 37.5% | 15.3% | 16.4% | 10.1%
26 | COc1cccc(-c2ccc3ncnc(NCc4ccc5c(c4)OCO5)c3c2)c1 | 37.3% | 30.1% (active) | 45.2% | 30% (active)
27 | Clc1cncc(Cl)c1N/N=C/c1ccncc1 | 24.8% | 26.7% | 40.4% | 27.4% (active)

Row | SMILES | inhibition [1] | inhibition [2] | inhibition [3] | inhibition [4]
28 | Oc1ccc(Nc2nc(N3CCCC3)c3ccccc3n2)cc1 | 25.6% | 42.7% (active) | 34% | 40.2% (active)
29 | CCN(CC)CCC(=O)Nc1cccc2c1C(=O)c1ccccc1C2=O | -12.3% | 21.1% | 8.87% | 25.7% (active)
30 | CCCS(=O)(=O)Nc1ccc(Nc2c3ccccc3nc3ccccc23)c(OC)c1 | 64.2% (active) | 17.1% | 56.8% (active) | 2.6%
31 | CCn1nc(C)c(CNC(=O)c2cc(COc3ccc(F)cc3Cl)on2)c1C | 12.7% | 28.5% | 8.35% | 20%
32 | COc1cc(OC)c2nc(C)c3c(c2c1)N(c1ccc(O)cc1)CC3 | 5.19% | 37.7% (active) | 12.8% | 30.1% (active)
33 | Cc1ccc(CNc2ncnc3ccc(-c4ccoc4C)cc23)o1 | 58.8% (active) | 52% (active) | 62% (active) | 50.9% (active)
34 | CC(C)n1cc(/C=C/c2cc[n+](C)cc2)c2ccccc21 | 14% | 21% | 16.8% | 30.3% (active)
35 | CC(=O)NC(C)c1cc(Cl)c2cccnc2c1O (configuration not stated) | 20.2% | 2.75% | 10.6% | 2.16%
36 | CC(=NNc1nc2ccccc2o1)c1cc2ccccc2cn1 | 88.8% (active) | 86.4% (active) | 80.6% (active) | 86.3% (active)
37 | Nc1nc(=O)n(C2CC(O)C(CO)O2)cc1F (configuration not stated) | 58.5% (active) | 37.5% (active) | 57.2% (active) | 40.9% (active)
38 | O=C(Nc1scc(-c2ccc(Br)cc2)c1C(=O)O)c1ccccc1F | 10.7% | 15.8% | -17.2% | 10.7%
39 | CCCCCCCCCCCCCCCCCCNc1ccn(C2OC(COP(=O)(O)OCC3OC(n4cc(F)c(=O)[nH]c4=O)CC3O)C(O)C2O)c(=O)n1 (configuration not stated) | 52.3% (active) | 38.7% (active) | 51% (active) | 31.2% (active)
40 | CC(C)(C)[C@H]1C=C(C(=O)Nc2ccccc2)O[C@@H](OCCCCO)C1 | -13.7% | -16.4% | -41.4% | -38%
41 | O=C(N/N=C/c1cc(O)ccc1Br)c1cccnc1 | 17.6% | 37.5% (active) | 19.8% | 39.3% (active)
42 | CC(C)(C)OC(=O)NCCCC[C@H](NC(=O)c1nc[nH]c1C(=O)N[C@@H](CCCCNC(=O)OC(C)(C)C)C(=O)OC(C)(C)C)C(=O)OC(C)(C)C | -4.98% | -9.56% | -34.5% | -3.49%
43 | COc1cc2c(cc1OC)C(C)N(C(=O)c1cccc([N+](=O)[O-])c1)CC2 (configuration not stated) | 34% | 23.4% | 17.3% | 22.3%
44 | Cc1ccc(-c2n[nH]c(=S)n2/N=C/c2ccncc2)cc1 | 26% | 19.3% | 37.6% | 28.7% (active)
45 | COC(=O)c1ccc2nc(NC(=O)C(C)(C)C)sc2c1 | -14.6% | -16.8% | -142% | -60.1%
46 | O=C(CSC1=NCCS1)Nc1ccnc2ccccc12 | 28.1% | 37.7% (active) | 27.5% | 37.9% (active)
47 | NC(=O)c1cc(Sc2ccccc2)nc2ccccc12 | 38% | 16.6% | 34.4% | 16%
48 | COc1ccc(C(=O)N/N=C/c2cc(Br)ccc2O)cc1OC | 26.2% | 37.5% (active) | 22% | 42.5% (active)
49 | COc1ccc(-c2cn[nH]c2N)c(OC)c1 | 59.7% (active) | 50.5% (active) | 43.9% | 41.7% (active)
50 | COc1cccc(/C=N/NC(=O)c2cc3c(OC)cccc3[nH]2)c1O | 28.5% | 29% | 37.1% | 26% (active)
51 | O=C(Nc1ccc(S(=O)(=O)N2CCCCC2)cc1)c1ccc(CN2CCOCC2)cc1 | 15.9% | 46% (active) | -6% | 47.1% (active)
52 | COC(=O)c1cc(N/C(N)=N/c2nc(C)cc(C)n2)cc(C(=O)OC)c1 | 27.3% | 55.4% (active) | 48.2% (active) | 52% (active)
53 | COC1CC(C)C(OC)c2cc(O)cc(c2O)NC(=O)C(C)=CC=CC(C)C(OC(N)=O)C(C)=CC(C)C1OC (configuration not stated) | 72.5% (active) | 80.2% (active) | -2.07% | 77% (active)
